# In article PMC4336329 (PLoS ONE, 2015):
# The whole screen tested about 310,000 compounds, of which about 14,000 (4.5%) showed an effect of 50% or more. The effect is printed as a negative number. The entries come from a sample that favours strong results as a whole.
# Target: human ether-à-go-go-related gene (hERG) potassium channel (human, UniProt Q12809)
# Assay: primary screen, population patch clamp on CHO cells stably expressing hERG; higher = less effect of the substance
# 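Also: peak tail current of the secondary pulse compared with the same well before compound.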
# Chain of human ether-à-go-go-related gene (hERG) potassium channel (Q12809 whole entry, looked up): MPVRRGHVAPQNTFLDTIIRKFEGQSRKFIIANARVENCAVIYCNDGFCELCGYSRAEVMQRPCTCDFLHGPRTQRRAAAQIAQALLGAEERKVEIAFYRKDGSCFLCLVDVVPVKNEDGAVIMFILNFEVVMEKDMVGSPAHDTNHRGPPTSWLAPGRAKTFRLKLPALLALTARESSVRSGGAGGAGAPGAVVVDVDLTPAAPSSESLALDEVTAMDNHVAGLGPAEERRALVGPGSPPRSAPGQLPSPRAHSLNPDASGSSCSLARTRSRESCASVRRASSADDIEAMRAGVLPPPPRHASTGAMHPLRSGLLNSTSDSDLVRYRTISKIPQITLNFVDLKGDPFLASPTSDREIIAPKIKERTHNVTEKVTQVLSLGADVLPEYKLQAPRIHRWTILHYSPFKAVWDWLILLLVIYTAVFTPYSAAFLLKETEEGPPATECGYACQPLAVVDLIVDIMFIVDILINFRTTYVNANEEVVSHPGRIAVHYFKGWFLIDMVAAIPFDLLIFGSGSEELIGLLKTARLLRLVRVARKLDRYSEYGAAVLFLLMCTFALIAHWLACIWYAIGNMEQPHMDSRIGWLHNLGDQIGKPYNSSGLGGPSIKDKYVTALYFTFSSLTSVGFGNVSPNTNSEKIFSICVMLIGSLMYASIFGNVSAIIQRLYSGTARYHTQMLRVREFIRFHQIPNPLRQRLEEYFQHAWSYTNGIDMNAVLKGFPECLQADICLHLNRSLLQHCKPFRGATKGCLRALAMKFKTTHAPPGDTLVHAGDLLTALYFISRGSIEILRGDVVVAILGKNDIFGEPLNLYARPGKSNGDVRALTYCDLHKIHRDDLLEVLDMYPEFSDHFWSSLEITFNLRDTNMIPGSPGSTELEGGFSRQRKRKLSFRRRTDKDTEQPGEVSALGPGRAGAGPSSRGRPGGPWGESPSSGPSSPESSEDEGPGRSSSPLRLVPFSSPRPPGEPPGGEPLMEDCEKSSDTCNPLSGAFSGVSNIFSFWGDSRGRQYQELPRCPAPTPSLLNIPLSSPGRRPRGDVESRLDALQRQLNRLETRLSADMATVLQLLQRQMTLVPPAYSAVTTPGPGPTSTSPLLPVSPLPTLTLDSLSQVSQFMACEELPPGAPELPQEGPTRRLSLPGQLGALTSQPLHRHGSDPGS
row,Structure (SMILES),"hERG current change (%, negative = inhibition) at 10uM [%]"
1,COc1ccc(C2/C(=C(\O)c3ccc4c(c3)OCCO4)C(=O)C(=O)N2CCCN(C)C)cc1 (stereo not shown),17
2,Cc1nc2cc(C(=O)NCCN3CCOCC3)ccc2n1-c1ccc(F)cc1F,-3.86
3,CCCCC(=O)NC1(C(F)(F)F)NC(=O)N(C)C1=O (stereo not shown),11.3
4,CC1CCN(c2ccccc2NC(=O)c2ccc(Br)o2)CC1,-0.73
5,CCN(CC)C(=O)Oc1nnc(SC(C)C)n1-c1ccc(Cl)c(Cl)c1,-7.2
6,CCOC(=O)c1cc2occc2n1CC(=O)Nc1ccc(OC)cc1OC,-15
7,O=C(CCc1ccccc1)OCCOC(=O)CCc1ccccc1,22.1
8,O=C(OCC(=O)N1CCN(C(=O)c2ccco2)CC1)c1ccccc1C(=O)c1ccccc1,-34
9,CCOC(=O)c1ccc(NC(=O)c2ccccc2C)cc1,-21.2
10,CCOC(=O)C1(Cc2ccccc2)CCN(Cc2cnn(CC)c2)CC1,-21.2
11,Cc1ccc(N2CC(C(=O)N3CCC(c4nc5ccccc5[nH]4)CC3)CC2=O)cc1C (stereo not shown),-46.2
12,COc1cccc(NC(=O)NCCc2ccc(Cl)cc2)c1,9.47
13,Cc1cc(N2CCCC(C(=O)Nc3cccc4ccccc34)C2)n2ncnc2n1 (stereo not shown),-61.9
14,COCCNc1nc(SCC(=O)N2CCN(c3ccccc3)CC2)nc2ccccc12,-86.9
15,O=C(NNC(=O)C1CC1)Nc1ccc(Cl)cc1,6.38
16,CC(NC1CCN(Cc2ccccc2)CC1)c1ccc(F)cc1 (stereo not shown),3.46
17,CCN(CC(=O)Nc1ccccc1OC)C(=O)CSCc1ccc(C)cc1,-2.36
18,S=C1CCC(c2ccc(Cl)cc2)=NN1c1ccccc1,4.79
19,O=C(c1cccc(Oc2ccc([N+](=O)[O-])cc2)c1)N1CCOCC1,-34.3
20,Cc1cc(C)c(C#N)c(Nc2ccccc2C)n1,12.4

row,Structure (SMILES),"hERG current change (%, negative = inhibition) at 10uM [%]"
1,Cc1ccc(C2=CC(=O)C[C@H](c3ccc(F)cc3)C2)cc1,19.4
2,COc1ccc(NC(=O)c2sc(SC)nc2N)cc1,-0.0249
3,CCN(CC)CCOC(=O)C(Cc1cccc2ccccc12)CC1CCCO1.O=C(O)C(=O)O (stereo not shown),-53.8
4,COc1ccc(-n2ncc3c2CC(C)(C)CC3NC(=O)C2=CC(=O)CC(C)(C)O2)cc1 (stereo not shown),-68.3
5,CC(C)Cc1ccc(C(=O)Nc2ccc(Cc3ccncc3)cc2)o1,-57.6
6,CN1CCN(c2ccc(NC(=O)COc3ccccc3Cl)cc2)CC1,-29.2
7,Cc1cc(=O)n2nc(N3CCC(C(=O)NCCc4ccccc4)CC3)sc2n1,-10.1
8,COc1ccc(-n2c(=O)[nH]cc(C(=O)Nc3ccc4c(c3)OCCO4)c2=O)cc1OC,6.18
9,COc1ccc(S(=O)(=O)Cc2ccc(C(=O)NCCc3ccc(S(N)(=O)=O)cc3)o2)cc1,10.1
10,Cn1c(=O)n(CC(=O)N2CCN(c3nnc(-c4ccccc4)c4ccccc34)CC2)c2ccccc21,-56
11,NCCSc1c(-c2ccccc2)[nH]c2ccccc12,-12.1
12,CCOC(=O)c1ccc(S(=O)(=O)N2CCN(CCC#N)CC2)cc1,-14.7
13,COc1ccc(Br)cc1/C(C)=N/NC1=NCCN1.Cl,-26.7
14,CC(C)CCNC(=S)Nc1ccc2nc3n(c(=O)c2c1)CCCCC3,-46.2
15,COc1ccccc1NC(=O)c1ccc([N+](=O)[O-])cc1[N+](=O)[O-],-19.6
16,CN1CCN(CC(=O)Nc2ccccc2Sc2ccccc2)CC1.O=C(O)C(=O)O,-65.3
17,COC(=O)C1CCN(Cc2ccc(C)cc2)CC1,-22.2
18,Cc1cc(/C=C(/C#N)c2nc3ccccc3[nH]2)c(C)n1-c1ccccc1C(=O)O,15.8
19,CC1(/[N+]([O-])=C/c2cccc(Cl)c2)CCCCC1=O (stereo not shown),4.74
20,Cc1cc(C)c(NC(=O)CS)c(Cl)c1,6.4
